# Screens: PubChem, The Scripps Research Institute Molecular Screening Center
# proKLK7 act = activates the human kallikrein-7 zymogen; P49862; purified proKLK7, EDANS-DABCYL substrate fluorescence; 100% is mature enzyme control, 0% vehicle; activation, % at 7 µM; 370,000 compounds, 0.9% hits; AID 652039;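 active = activation above the mean of all tested compounds plus 3 SD, computed per campaign excluding outliers beyond control limits, cut at about 13% in these data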
# Target sequence (P49862 whole entry, looked up): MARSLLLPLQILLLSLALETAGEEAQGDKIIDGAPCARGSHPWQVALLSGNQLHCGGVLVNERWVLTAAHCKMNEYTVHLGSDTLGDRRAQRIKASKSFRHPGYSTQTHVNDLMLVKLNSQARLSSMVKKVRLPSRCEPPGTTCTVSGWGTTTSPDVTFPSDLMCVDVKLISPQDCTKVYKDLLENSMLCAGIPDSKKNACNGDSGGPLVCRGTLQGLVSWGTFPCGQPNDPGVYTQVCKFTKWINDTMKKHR
# MsrA inh = inhibits bovine methionine sulfoxide reductase A | purified bovine MsrA, absorbance read-out | inhibition, % at 15.5 µM | 360,000 compounds, 0.75% hits | AID 651718; in the data active = inhibition above about 4.5%;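 also: 0% = vehicle wells with enzyme and 100% = reference inhibitor wells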
# MsrA act = activators of bovine methionine sulfoxide reductase A | 360,000 compounds, 0.3% hits | activation, % at 10.6 µM | purified bovine MsrA, absorbance read-out | AID 602163; in the data active = activation above about 7.5%;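 also: 0% = vehicle and 100% = reference activator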
# SMARCA2 act = activators of SMARCA2 function. activation, % at 9.1 µM. MG213 cells, MMTV-luciferase reporter, dexamethasone, overnight. 370,000 compounds, 1% hits; in the data active = activation above about 7.8%;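 also: 0% = vehicle wells and 100% = reference activator wells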
# SMARCA2 act conf = SMARCA2 activation, confirmation screen. activation, % at 9.1 µM. shares compounds with SMARCA2 act. MG213 cells, MMTV-luciferase with dexamethasone, luminescence, overnight; MG213 cells expressing E1A, Rb sequestered; DMSO wells 0%, reference activator 100%. AID 652260. 3,500 compounds, 30% hits;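 active = activation above its plate's cutoff, the mean activation of tested wells plus 3 SD, cut at about 7.9% in these data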
# GAL4-VP16 Luc = GAL4-VP16 reporter activation counter-screen. shares compounds with SMARCA2 act. HEK293 GAL4-VP16 pG5luc reporter, luciferase luminescence; scaled: DMSO wells 0%, SAHA wells 100%. activation, % at 9.1 µM. 3,500 compounds, 41% hits. AID 686939;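 active = activation above the solvent-only control well mean plus 3 SD, averaged across control plates, cut at about 5.2% in these data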
# Active calls of the source: *; nt = no result shown. The list is not random: actives were taken first. Their share in the collection is about 2.8%.
SMILES,proKLK7 act,MsrA inh,MsrA act,SMARCA2 act,SMARCA2 act conf,GAL4-VP16 Luc
COc1cc(OCc2ccc(C)cc2)ccc1CNC[C@H]1O[C@@H](n2cnc(C(N)=O)n2)[C@H](O)[C@@H]1O,1,1,-2,-1,nt,nt
CC(NC(=O)COC(=O)c1ccc(N2CCCC2=O)cc1)c1ccc(F)cc1 (stereo not given),0,0,-2,9.4*,-3,2
Cc1occc1C(=O)N/N=C/c1ccc[nH]1,0,2,-3,8.2*,3,2
COC(=O)C1CCN(C(=O)c2oc3c(Cl)cc(C)cc3c2C)CC1,0,0,-3,9.1*,7,11*
O=[N+]([O-])c1cccc(COc2ccc(CO)cc2)c1,0,-2,nt,9.4*,9.1*,13*
N/C(CS(=O)(=O)c1ccccn1)=N\OC(=O)c1ccc(Cl)cc1,0,-2,-4,0,nt,nt
COC(=O)c1ccccc1NC1=C/C(=N\S(=O)(=O)c2ccc(C(=O)O)cc2)c2ccccc2C1=O,nt,nt,-3,nt,nt,nt
COc1cc(-c2nc3ccccn3c2/N=C/c2ccccc2)ccc1O,-131,4,-3,-2,nt,nt
CC(=O)Nc1ccc(/C=N/NC(=O)c2cc(-c3ccco3)nc3ccccc23)cc1,-10,3,-2,-2,nt,nt
CCOC(=O)[C@]12CCC=C1N(Cc1ccccc1)C(=O)[C@H](CC(=O)NCc1ccccc1)C2,-1,0,2,0,nt,nt
Nc1nc(N2CCN(c3ccc(F)cc3)CC2)n[nH]1,0,2,-5,-3,nt,nt
O=C1NC(c2ccccc2Br)=N/C1=C\c1ccco1,0,2,-6,14*,9.6*,7.3*
COc1cc(/C=C2/SC(=Nc3ccc(O)cc3)NC2=O)cc(OC)c1O,0,2,-14,8.9*,4,1
CCN(Cc1ccccc1)C(=O)C1CCCN(c2ncccn2)C1 (stereo not given),1,nt,nt,-2,nt,nt
CN1CCc2c(sc3nc(SCC(N)=O)n(-c4ccccc4)c(=O)c23)C1,-2,2,0,0,nt,nt
O=C(O)c1ccc(/C=C/c2nc3ccccc3c(=O)[nH]2)cc1,0,0,-2,-2,nt,nt
CC(=O)Nc1cc(-c2cccc(C(=O)NCCO)c2)cn2c(-c3cccc(C(F)(F)F)c3)cnc12,1,0,2,2,nt,nt
COc1cccc(C(=O)Nc2ccc3c(C)cc(=O)oc3c2)c1,1,1,1,13*,11*,14*
COc1cccc(-n2c(CN3CCN(Cc4ccccc4)CC3)nc3ccc([N+](=O)[O-])cc3c2=O)c1,0,0,nt,12*,5,1
CCCc1cc(=O)oc2cc(C)c(CN3CCCC3)c(O)c12,-1,-1,1,-3,nt,nt
Cn1c(C(C#N)C(=O)Cc2cccc3ccccc23)nc2ccccc21 (stereo not given),0,1,-11,-2,nt,nt
O=C(N/N=C/c1cc2ccccc2[nH]1)c1ccccc1Cl,0,3,-4,8.2*,-2,0
CC#CC#Cc1cccc(=O)o1,-1,3,-4,9.8*,15*,3
O=C(NCCc1c[nH]c2ccccc12)C(=O)Nc1cc2c3c(c1)CC(=O)N3CCC2,0,1,-1,2,nt,nt
COC(=O)[C@]12C[C@H](CC(=O)N3CCOCC3)C(=O)N(Cc3ccc(Cl)cc3Cl)C1=C[C@H](C1CCCC1)O[C@@H]2C,0,nt,nt,-3,nt,nt
SMILES,proKLK7 act,MsrA inh,MsrA act,SMARCA2 act,SMARCA2 act conf,GAL4-VP16 Luc
COc1ccc(C(=O)OCC(N)=O)cc1[N+](=O)[O-],0,0,-2,11*,3,1
O=C(NCc1ccccc1)N1CCC(c2nc3ccc(Cl)cc3[nH]2)CC1,0,nt,nt,2,nt,nt
COC(=O)[C@]12CCCCC=C1N(Cc1ccc3c(c1)OCO3)C(=O)[C@H](CC(=O)N1CCN(C(=O)c3ccco3)CC1)C2,0,0,nt,-4,nt,nt
Cc1ccc(-n2c(=O)cc(N3CCC(C)CC3)[nH]c2=O)cc1,0,-1,-6,8.2*,-2,-1
Cc1cc(C)n2nc(C(=O)NCc3ccccc3)cc2n1,2,-1,-7,0,nt,nt
Cc1cc(Cl)c2oc(C(=O)NCC(C)(C)N3CCOCC3)c(C)c2c1,1,0,3,9.3*,4,5.2*
Cn1ccc(C(=O)N/N=C/c2ccccc2[N+](=O)[O-])n1,0,-1,-3,8.2*,8,5
Fc1cccc(F)c1-n1c(CN2CCOCC2)csc1=S,1,0,-8,8.7*,-1,-1
Cc1ccsc1C(=O)N1CCCC1(C)C(=O)NCC(C)C (stereo not given),0,1,2,-1,nt,nt
Cc1ccc(S(=O)(=O)N(C)C[C@@H]2OCc3cnnn3CCCC(=O)N([C@H](C)CO)C[C@H]2C)cc1,0,0,-3,-2,nt,nt
CCOc1ccc(-c2noc([C@@H]3O[C@H](CO)[C@@H](O)[C@H]3O)n2)cc1,0,0,-2,7,nt,nt
COC(=O)c1c(NC(=O)COc2ccc(Cl)cc2)sc2c1CC(C)(C)NC2(C)C,0,-1,-4,5,nt,nt
NC(CCc1ccccc1)c1csc(Nc2nccc(C(F)(F)F)n2)n1 (stereo not given),0,-1,-1,-3,nt,nt
COC(=O)C[C@@H]1CC[C@H]2[C@@H](COc3ccc(NC(=O)Nc4ccccc4Cl)cc3C(=O)N2C)O1,0,nt,nt,-1,nt,nt
Cc1ccc(NC(=O)c2cc3nc(C)cc(C)n3n2)cc1,0,0,0,9.4*,10*,7.9*
Cc1cc(C(=O)O/N=C(\N)c2ccncc2)ccc1[N+](=O)[O-],-1,-1,-3,14*,6,5.2*
Cc1[nH]c2ccccc2c1/C=N/NC(=O)CNC(=O)c1ccccc1,0,4,-4,-3,nt,nt
CC(=O)c1c(C)[nH]c(C(=O)OCC(=O)Nc2cc(Cl)ccc2[N+](=O)[O-])c1C,0,1,-4,-4,nt,nt
CC1CCCN(C(=O)CSc2nnc(-c3cccs3)o2)C1 (stereo not given),-1,1,-1,4,nt,nt
CCc1ccc(NC(=O)c2ccccc2Br)cc1,0,0,-9,9.9*,5,10*
CCOC(=O)c1ccc(/C=C2/C=C(c3ccccc3)N(c3ccc(Cl)c(C(=O)O)c3)C2=O)cc1,0,0,-6,12*,-2,-1
CC1CCN(C(=S)NC(=O)c2cccc([N+](=O)[O-])c2)CC1,0,1,-1,8.6*,-1,0
COc1ccc(Cl)cc1CNC[C@H]1O[C@@H](n2ccc(N)nc2=O)[C@H](O)[C@@H]1O,0,1,-4,-4,nt,nt
COc1ccc(-c2nc(-c3ccc(O)cc3O)cs2)cc1OC,0,2,-8,8.8*,18*,12*
Fc1cccc(-c2cc3nc4c(c(NCc5ccco5)n3n2)CCCC4)c1,-3,0,-3,8.4*,8,11*
CCCOc1ccc(-c2cnc(N)s2)cc1,1,0,-2,13*,7,10*
CCOc1ccc(C(=O)Nc2nc(C)c(C(=O)OC)s2)cc1,0,0,-3,8.8*,8.7*,12*
